Screening results deposited in PubChem by Broad Institute.
Shown are actives, neighbours in structure and some others; about 6.8% of the full set was active somewhere.
C diff HTS = blocks growth of Clostridium difficile | 86,000 compounds, 0.25% hits | Clostridium difficile clinical isolate growth, OD600, 24 h; active compounds read low | growth activity, negative = inhibition, % at 16 µg/mL (by protocol);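 active = mean growth activity at or below -80% and every replicate also at or below -80%; inconclusive = mean at or below -80% but some replicate above -80%; inactive = mean growth activity above -80%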;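 also: 0% = DMSO wells and -100% = levofloxacin 16 µg/mL wells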
T cruzi growth-1 = inhibitors of T. cruzi proliferation; 77,000 compounds, 5.9% hits; inhibition, % at 8.34 µM; AID 624255; T. cruzi beta-gal in NIH3T3, GalScreen luminescence, 90 h;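 active = mean inhibition above about 93%, with at least 55% of replicates each passing it, limit read from the data, passing the limit was not always enough; inconclusive = only one of those two conditions holds; inactive = neither condition holds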
Pf Dd2 inh = blocks growth of Plasmodium falciparum Dd2 parasites; P. falciparum Dd2 growth, SYBR Green, 72 h; active compounds read low; activity change, % at 10 µM; 94,000 compounds, 2.3% hits; AID 1159554; in the data active = activity change below about -80%; inconclusive = no clear call, values can overlap the other calls
T cruzi growth-2 = blocks T. cruzi growth in NIH3T3 host cells. shares compounds with T cruzi growth-1. T. cruzi beta-gal in NIH3T3, GalScreen luminescence, 90 h. inhibition, % at 8.35 µM. 5,600 compounds, 72% hits;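 active = mean replicate inhibition above about 95% and at least 55% of replicates individually reaching it, limit read from the data; inconclusive = only one of the two criteria is met; inactive = neither criterion is met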
T cruzi growth-3 = blocks T. cruzi growth in NIH3T3 host cells. inhibition, % at 2.09 µM. T. cruzi beta-gal in NIH3T3, GalScreen luminescence, 90 h. 5,600 compounds, 21% hits. shares compounds with T cruzi growth-1;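 active = mean inhibition above about 95%, with at least 55% of replicates also reaching it, limit read from the data; inconclusive = meets just one of the two conditions; inactive = meets neither condition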;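 also: plate controls were neutral control median for no effect and positive control median for full effect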
NIH3T3 tox = kills mouse NIH/3T3 fibroblasts; shares compounds with T cruzi growth-1; NIH/3T3 viability, CellTiter-Glo ATP luminescence, 90 h; cytotoxicity (signal decrease), % at 8.35 µM; 5,600 compounds, 14% hits; AID 651742;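 active = mean signal decrease across replicates above about 35% based on untreated-well scatter, with enough replicates individually passing, limit read from the data; inconclusive = no rule stated though some were filed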;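 also: 0% = median of neutral control wells and 100% = median of positive control wells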
3T3 cytotox 2 = cytotoxicity in mouse NIH/3T3 fibroblasts; 5,600 compounds, 56% hits; shares compounds with T cruzi growth-1; NIH/3T3 viability, CellTiter-Glo ATP luminescence, 90 h; inhibition, % at 24.9 µM;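 active = mean loss of cell viability signal at or above a set limit, and enough replicates individually reaching it; inconclusive = meets only the mean limit or only the replicate share; inactive = meets neither condition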;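 also: 0% = median of neutral control wells and 100% = median of positive control wells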
Numbers without * were called inactive; ? = inconclusive; . = no result given.

SMILES	C diff HTS	T cruzi growth-1	Pf Dd2 inh	T cruzi growth-2	T cruzi growth-3	NIH3T3 tox	3T3 cytotox 2
Cc1cccc(-c2ccc([C@H]3[C@H]4CN(Cc5ccncc5)CCCCN4[C@H]3CO)cc2)c1	1.8	39.3	-31.6	.	.	.	.
CCC(=O)N1CCCCN2[C@H](CO)[C@H](c3ccc(C#Cc4ccccc4)cc3)[C@H]2C1	2.4	108.1*	-26.5	86.4	44.5	40.2*	105.9*
O=C(c1ccccc1F)N1CC(=O)N2[C@H](C1)[C@H](c1ccc(-c3ccccc3)cc1)[C@@H]2CO	2.6	.	-76.1	.	.	.	.
COc1cccc(NC(=O)N(C)C[C@H]2Oc3ncc(/C=C/c4ccccc4)cc3C(=O)N([C@H](C)CO)C[C@H]2C)c1	5.5	.	-1.0	.	.	.	.
C[C@@H]1CCCCO[C@H](CN(C)Cc2ccc(C(F)(F)F)cc2)[C@@H](C)CN([C@H](C)CO)C(=O)c2cc(NC(=O)Nc3cccc4ccccc34)ccc2O1	3.6	?	34.1	106.7*	86.6	14.5	5.8
COC(=O)C[C@H]1C=C[C@H](NC(=O)c2ccccc2)[C@H](CO)O1	.	-3.2	8.1	.	.	.	.
CCS(=O)(=O)Nc1ccc2c(c1)C(=O)N(C)C[C@H](OC)[C@@H](C)CN(CC1CCCC1)[C@@H](C)CO2	0.7	-2.1	-48.5	.	.	.	.
CC(C)C#Cc1ccc2c(c1)O[C@@H](CN(C)C(=O)c1ccncc1)[C@@H](C)CN([C@H](C)CO)S2(=O)=O	0.8	107.0*	-10.5	102.3*	?	27.4	42.0*
CC(C)C#Cc1ccc2c(c1)O[C@@H](CN(C)C(=O)c1ccccc1)[C@@H](C)CN([C@H](C)CO)S2(=O)=O	13.0	68.7	-52.5	.	.	.	.
COc1cccc(NC(=O)C[C@H]2CC[C@@H]3[C@H](COc4ccc(NC(=O)C5CC5)cc4C(=O)N3C)O2)c1	-0.5	-7.8	-10.9	.	.	.	.
CCOC(=O)C1=CC[C@@H](c2ccc(OC)cc2)[C@@H]1C(=O)c1ccccc1	-9.8	.	.	.	.	.	.
OC[C@H]1Nc2ccc(C#Cc3ccc(F)cc3)cc2[C@@H]2[C@H]1CCN2Cc1ccc2c(c1)OCO2	3.5	?	-30.1	102.7*	97.3*	40.4*	103.5*
COCC(=O)N(C)C[C@@H]1Oc2cc(-c3ccccc3F)ccc2S(=O)(=O)N([C@H](C)CO)C[C@H]1C	3.0	.	18.4	.	.	.	.
CC=Cc1ccc2n(c1=O)C[C@H]1[C@H](CO)[C@@H](C(=O)NCCc3cn(C)cn3)N(C(=O)CC)[C@@H]21 (mixture of isomers)	8.7	.	13.5	.	.	.	.
C[C@@H]1CN([C@@H](C)CO)S(=O)(=O)c2ccc(C#C[C@@H](C)O)cc2O[C@@H]1CN(C)Cc1ccccn1	2.6	9.2	-10.6	.	.	.	.
CN(C)C(=O)c1ccc(-c2ccc([C@H]3[C@H](CO)N4CCCCN(CCC(F)(F)F)C[C@@H]34)cc2)cc1	-3.7	92.7	-70.1	.	.	.	.
C[C@H](CO)N1C[C@H](C)[C@@H](CN(C)S(=O)(=O)c2ccc(Cl)cc2)Oc2ccc(NC(=O)Cc3ccccc3)cc2C1=O	-1.2	18.8	-44.3	.	.	.	.
OC[C@@H]1[C@H](c2ccc(-c3ccccc3F)cc2)[C@H]2CN(Cc3cncnc3)CCCCN12	-11.1	110.2*	-17.5	100.2*	88.6	22.4	38.2*
CN(C)CC(=O)N1CC[C@@H]2[C@H](CO)Nc3ccc(-c4ccc(C(=O)N(C)C)cc4)cc3[C@@H]21	-4.5	60.4	7.0	.	.	.	.
C[C@@H](NC(=O)C[C@H]1C=C[C@H](NC(=O)C2CCC2)[C@H](CO)O1)c1ccccc1	.	-14.6	-4.0	.	.	.	.
COCC#Cc1ccc2c(c1)O[C@@H](CN(C)Cc1ccccn1)[C@H](C)CN([C@H](C)CO)S2(=O)=O	-3.9	8.3	-43.7	.	.	.	.
O=C(Nc1cc(Cl)cc(Cl)c1)N[C@@H]1CC[C@@H](CCNS(=O)(=O)c2cccc(F)c2)O[C@@H]1CO	8.2	146.6*	-26.1	104.3*	3.2	10.1	65.1*
Cc1ccc(-c2ccc3c(c2)O[C@@H](CN(C)Cc2ccncc2)[C@@H](C)CN([C@H](C)CO)S3(=O)=O)cc1	0.8	122.9*	-62.0	96.9*	101.1*	25.8	94.3*
COc1cccc(CN2CCCCN3[C@H](CO)[C@@H](c4ccc(C#Cc5cccnc5)cc4)[C@@H]3C2)c1	0.7	116.3*	-77.4	104.2*	61.9	18.5	104.5*
CCC(=O)Nc1ccc2c(c1)C(=O)N(C)C[C@H](OC)[C@@H](C)CN(Cc1ccccn1)[C@H](C)CO2	.	-23.1	18.0	.	.	.	.
SMILES	C diff HTS	T cruzi growth-1	Pf Dd2 inh	T cruzi growth-2	T cruzi growth-3	NIH3T3 tox	3T3 cytotox 2
C[C@H]1CN([C@@H](C)CO)C(=O)Cc2cc(NC(=O)Cc3cn(C)c4ccccc34)ccc2O[C@H]1CN(C)Cc1ccc(Cl)c(Cl)c1	-4.1	100.1*	-58.7	106.8*	56.9	-7.1	-3.1
C[C@@H]1CCCCO[C@H](CN(C)S(=O)(=O)c2ccc(Cl)cc2)[C@@H](C)CN([C@@H](C)CO)C(=O)c2cc(NS(=O)(=O)c3ccc(Cl)cc3)ccc2O1	-9.9	.	-68.5	.	.	.	.
N#C[C@@H]1[C@@H](c2ccc(C#Cc3cccc(F)c3)cc2)[C@@H](CO)N1C(=O)C1CC1	11.3	88.9	-7.7	.	.	.	.
CN(C)C(=O)c1cccc(-c2ccc3c(c2)[C@H]2[C@H](CCN2C(=O)c2ccccc2F)[C@@H](CO)N3)c1	1.1	101.0*	-49.0	103.7*	51.2	-7.6	-14.3
C[C@@H]1CCCCO[C@H](CN(C)Cc2ccc(C(F)(F)F)cc2)[C@H](C)CN([C@H](C)CO)C(=O)c2cc(NC(=O)Nc3cccc4ccccc34)ccc2O1	-1.9	?	-68.4	105.4*	116.8*	13.3	9.5
CN(C)CC(=O)N1[C@@H](CO)[C@@H](c2ccccc2)C12CN(C(=O)C1CCCC1)C2	9.3	.	9.0	.	.	.	.
C[C@@H]1CCCCO[C@H](CN(C)C(=O)Nc2cccc3ccccc23)[C@@H](C)CN([C@H](C)CO)C(=O)c2cc(NC(=O)Nc3ccccc3)ccc2O1	-3.6	39.1	16.8	.	.	.	.
Cc1cc(C(=O)Nc2cccc3c2O[C@H](CN(C)C)[C@H](C)CN([C@@H](C)CO)C3=O)n(C)n1	1.7	?	10.6	26.3	-16.3	6.1	1.5
O=C(Nc1cc(Cl)cc(Cl)c1)N[C@H]1CC[C@H](CCNS(=O)(=O)c2cccc(F)c2)O[C@H]1CO	24.7	176.4*	5.3	104.4*	48.4	33.2	56.6*
CCCNC(=O)Nc1ccc2c(c1)C(=O)N(C)C[C@@H](OC)[C@@H](C)CN(CCC)[C@@H](C)CO2	1.2	-1.6	31.8	.	.	.	.
CCCC#Cc1ccc2c(c1)O[C@@H](CN(C)C(=O)CC)[C@@H](C)CN([C@@H](C)CO)S2(=O)=O	-1.9	48.3	-24.9	.	.	.	.
C[C@@H]1CN([C@H](C)CO)C(=O)c2cccc(N(C)C)c2O[C@H]1CN(C)Cc1ccc(C(F)(F)F)cc1	2.1	101.1*	-28.2	51.2	12.4	-2.9	102.5*
